# High-throughput results as filed in PubChem.
# Hits are enriched below; roughly 12% of the tested compounds scored in any of these assays.
# G9a inh = blocks human histone lysine methyltransferase G9a. Q96KQ7. actives 8.8% (n = 350,000). G9a H3K9 monomethylation, AlphaScreen, 2 h. Potency, µM (doses to about 102 µM), usual class: inhibitors; note: nearly all actives have a fitted effect of over 75% in size
# Target sequence (Q96KQ7 913-1193 limits assumed): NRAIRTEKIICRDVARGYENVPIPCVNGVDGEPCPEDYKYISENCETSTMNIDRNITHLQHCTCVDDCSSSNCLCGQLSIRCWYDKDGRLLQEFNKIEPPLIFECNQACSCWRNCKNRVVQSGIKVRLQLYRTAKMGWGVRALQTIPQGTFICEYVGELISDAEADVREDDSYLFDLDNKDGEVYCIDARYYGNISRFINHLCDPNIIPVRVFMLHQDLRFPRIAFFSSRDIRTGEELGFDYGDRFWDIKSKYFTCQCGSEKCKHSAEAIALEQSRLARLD
#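 Readings reflect AlphaScreen signal from monomethyl-H3K9 antibody detection. HMT at 20 nM; substrate b-H3K9 500 nM; cofactor SAM 20 uM; 2 h RT reaction; compounds tested as titrations in qHTS with 15 min preincubation.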
# JMJD2A Tudor = inhibitors of human JMJD2A Tudor domain | AlphaScreen JMJD2A-Tudor / H3K4me3 peptide binding | Potency, µM (top dose mostly 114 µM), hits mostly inhibitors | actives 4.4% (n = 390,000); note: nearly all actives have a fitted effect of over 50% in size
# Sfp PPTase inh = blocks B. subtilis Sfp PPTase activity; Q9F4F7; Biochemical Sfp PPTase activity, qHTS; actives 3.5% (n = 310,000); Potency, µM, actives largely listed as inhibitors;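 note: the enzyme is Sfp with the accession as filed and its product quenches rhodamine fluorescence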
#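 Sfp 15 nM + cpd, 15 min RT; start w/ rhodamine-CoA 5 uM, BHQ-2-YbbR 12.5 uM (final); 50 mM Hepes pH 7.6, 10 mM MgCl2, 0.01% NP-40, 0.01% BSA; read 525/598 nm at 0 and 30 min.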
# BAZ2B inh = blocks human BAZ2B; actives 4.4% (n = 360,000); AID 504333; Potency, µM (doses to about 114 µM), usual class: inhibitors; Q9UIF8; AlphaScreen BAZ2B-H3K14Ac peptide displacement; note: nearly all actives have a fitted effect of over 60% in size
#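 Inhibition is scored as reduced AlphaScreen emission. The BAZ2B/b-H3(5-23)K14Ac complex (50 nM each) in PBS pH 7.4, 0.01% Tween-20 meets compound (up to 110 uM) for 30 min at RT before bead addition.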
# HP1b chromo inh = blocks HP1-beta chromodomain binding to methylated histone tails. P83916. AlphaScreen HP1-beta / biotin-H3K9me3 peptide binding. Potency, µM (highest dose often 114 µM), most hits filed as inhibitors. actives 0.56% (n = 390,000). AID 540317; note: nearly all actives have a fitted effect of over 70% in size
# Target sequence (P83916 whole entry, looked up): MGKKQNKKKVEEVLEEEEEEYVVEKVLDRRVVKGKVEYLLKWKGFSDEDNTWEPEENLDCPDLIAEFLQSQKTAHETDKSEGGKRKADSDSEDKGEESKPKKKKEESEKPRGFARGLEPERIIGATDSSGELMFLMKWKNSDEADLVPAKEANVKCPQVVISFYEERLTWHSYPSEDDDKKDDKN
#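 Compound inhibition of the preformed complex between 50 nM HP1-beta and 50 nM biotinylated H3K9me3 peptide was read by AlphaScreen. Buffer was PBS pH 7.4 with 0.01% Tween-20. Incubations ran 30 min at room temperature, with 10 ug/mL donor/acceptor beads.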
# L3MBTL1 inh = blocks human L3MBTL1. Q9Y468. AlphaScreen L3MBTL1–H3K9me1 peptide binding. Potency, µM (titrated, usually from 57.1 µM), usual class: inhibitors. actives 0.66% (n = 230,000). AID 485360; note: nearly all actives have a fitted effect of over 60% in size
#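 L3MBTL1 (50 nM) pre-complexed 30 min with biotinylated H3(1-15)K9me1 peptide (75 nM), then compounds added for 30 min at room temperature; AlphaScreen streptavidin donor/nickel chelate acceptor beads (10 ug/mL final) read after 30 min dark incubation.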
# A number is an active result; i = inactive; ? = inconclusive; nt = not tested or not shown; ! = not confirmed by another sample; [ ] = dose if it differs, or a comment. Calls come from the whole dose curve; as a rule, active = well fitted curve in the direction sought with a large enough effect; inconclusive = small, poorly fitted or top-dose-only effect, or another doubt; inactive = no such curve, though single readings can be large; an effect the other way counts as inactive or inconclusive.
SMILES,G9a inh,JMJD2A Tudor,Sfp PPTase inh,BAZ2B inh,HP1b chromo inh,L3MBTL1 inh
c1ccc(-c2cccc(N3CCC4(CCNCC4)CC3)c2)cc1,i[12.7 µM],nt,i,nt,nt,nt
O=C(Cn1cc(COc2cc(F)cc(F)c2)nn1)c1ccc(O)cc1,nt,i,nt,nt,i,nt
Cc1ccc(C2CC(C(F)(F)F)n3ncc(C(=O)NCc4ccco4)c3N2)cc1 (centres undefined),45µM,?,i,?,i,i
O=[N+]([O-])c1ccc(S(=O)(=O)Nc2ccc(-c3ccc(N4CCOCC4)nn3)cc2)cc1,i[2.33 µM],i,nt,i,i,i
CCOc1cc2[nH]c(=S)n(CCN3CCCCC3CC)c(=O)c2cc1OCC (centres undefined),56.2µM,i,i,i,i,nt
Cc1cccc(NC(=O)Cn2nc(C)c3nn(-c4ccc(Cl)cc4)c(C)c3c2=O)c1C,i,i,nt,i,i,nt
CCOc1ccc(OCCC(=O)NNC(=O)c2cc(OC)c(OC)c(OC)c2)cc1,79µM,i,nt,i,i,i
Cc1ccccc1C(=O)Nc1nnc(S(=O)(=O)N2CCc3ccccc32)s1,i,i,nt,i,i,nt
COc1ccc(-n2c(C)cc(/C=N/Nc3nnc(C)n3N)c2C)cc1,11µM,?,32µM,?,i,i
COC(=O)c1ccccc1NC(=O)c1ccc2nc(Cc3ccccc3)oc2c1,i,i,nt,i,i,nt
CCOC(=O)c1ccccc1NS(=O)(=O)c1c(-c2ccc(C)cc2)csc1C(=O)OC,i,i,nt,i,i,nt
C=C1CCC[C@]2(C)C[C@H]3OC(=O)C(CNC(C)CCCC(C)C)[C@H]3CC12 (some centres undefined),i,i,i,i,i,nt
CCc1cccc(-n2c(=O)c3cccnc3n2CC(=O)NCc2ccccc2Cl)c1,i,i,nt,i,i,nt
CC(C(=O)O)C(=O)O,10µM,79µM,nt,i,i,i
CN1CCC2(CC1)N=C(c1ccc(F)cc1)C(=S)N2C(=O)c1ccccc1,22µM,?,50µM,i,?,?
Cc1cccc(N(C)S(=O)(=O)c2nnc(NC(=O)C(C)(C)C)s2)c1,i,i,nt,i,i,nt
CN(C)C(=O)CSc1nnc(Cc2ccccc2)n1Cc1ccco1,?,i,i,i,i,i[11.4 µM]
COC(=O)c1ccc(C2C(C(=O)c3ccco3)=C(O)C(=O)N2CC2CCCO2)cc1 (centres undefined),44.7µM,i,i,i,i,nt
Nc1ncnc(N)c1N=Nc1ccccc1,i,i,i,i,i,i
CCOc1ccc(C(=O)Nc2cc(-c3nc4ccccc4o3)ccc2C)cc1Cl,i,i,nt,i,i,nt
COC(=O)c1ccc(NC(=S)NC2c3ccccc3CC2O)cc1 (centres undefined),50µM,i,i,i,i,i
COc1ccccc1NC(=O)C1CCN(c2cnccn2)CC1,i,i,nt,i,i,nt
CCCC(=O)Nc1ccc(C(=O)NNC(=S)NC(=O)c2ccc(Br)o2)cc1,39.8µM,i[11.4 µM],i,i,?,i
Cc1ccc(N2C(=O)N(CC(=O)C(C)(C)C)c3ccccc3S2(=O)=O)cc1C,i,i,nt,i,i,nt
Cc1cc2c(cc1S(=O)(=O)Nc1cccc(C#N)c1)OCC(=O)N2,i,i,nt,i,i,nt
SMILES,G9a inh,JMJD2A Tudor,Sfp PPTase inh,BAZ2B inh,HP1b chromo inh,L3MBTL1 inh
Cc1ccc(-n2c(C)n[nH]c2=S)cc1C,5µM,8.9µM,i,i,i,i
COC(=O)c1cc(OC)c(OC)c(OC)c1NC(=O)c1cc(=O)n(C)c(=O)n1C,28µM,i,nt,i,i,nt
CO/N=C(\C(=O)N[C@@H]1C(=O)N2C(C(=O)O)=C(CSc3nc(=O)c(O)nn3C)CSC12)c1csc(N)n1 (some centres undefined),28µM!,nt,nt,nt,nt,nt
COC(=O)c1ccc(OCC2c3cc(OC)c(OC)cc3CCN2C(=O)C(C)C)cc1 (centres undefined),i,i,nt,?,i,nt
COc1ccc(-n2nc(C(=O)O)c(=O)n(C)c2=O)cc1,i,i,nt,i,i,nt
Cc1cc(NC(=O)CCCS(=O)(=O)c2nc(-c3cccs3)cc(C(F)(F)F)n2)no1,50.1µM,i,i,i,i,i
O=C(c1ccc2c(c1)OCCO2)N(Cc1cccnc1)c1nc2ccc(F)cc2s1,?,i,nt,i,i,nt
CN(C)CCCn1c(=S)[nH]c2sc3c(c2c1=O)CCCC3,7.9µM,22µM,79µM,?,?,nt
O=C1[C@@H]2Cc3c([nH]c4ccccc34)C(c3cccc(Br)c3)N2C(=O)CN1C1CCN(Cc2ccccc2)CC1 (some centres undefined),?,?,i,i,i,nt
Cc1c(Cc2c(C)n(C)n(-c3ccccc3)c2=O)c(=O)n(-c2ccccc2)n1C,i,i,i,i,i,i
CC(C)CCCC(C)C1CCC2C3C(=O)C=C4CC(O)CC[C@@]4(C)C3CC[C@@]12C (some centres undefined),nt,nt,i,nt,nt,nt
CCOC(=O)C1CCN(C(=O)Cn2nc(CC)n3c(cc4sccc43)c2=O)CC1,i,i,nt,i,i,nt
COc1ccccc1N1CCN(C(=O)c2cc(-c3ccco3)on2)CC1,45µM,?,i,i,i,i
CCCN1C(=O)c2ccc(C(=O)NCc3ccco3)cc2C1=O,i[12.7 µM],i,45µM,i,i,i[11.4 µM]
Cc1ccccc1N(CC(=O)N1CCc2ccccc2C1)S(C)(=O)=O,i,i,i,i,i,i
S=C(Nc1ccccc1Cl)N1CCOCC1,i,i,i,i,i,i
CO/N=C(/C(=O)N[C@@H]1C(=O)N2C(C(=O)O)=C(C[n+]3ccc(N)n3CCO)CS[C@H]12)c1csc(N)n1,i[12.7 µM],nt,?,nt,nt,nt
Cc1occc1C(=O)NNC(=S)Nc1cccc([N+](=O)[O-])c1,11µM,i,i,i,i,i
CCc1ccc(-c2cn3c(n2)sc2cc(C(=O)NCCCc4ccccc4)ccc23)cc1,i,i,nt,i,i,nt
CN(CC(=O)Nc1ccc(N2CCOCC2)cc1)C(=O)CCCOc1ccc(Cl)cc1Cl,20µM,i,nt,?,i,i
CCN(CC)S(=O)(=O)c1cccc(NC(=O)C2CC(=O)N(c3ccc4c(c3)OCCO4)C2)c1 (centres undefined),50µM,i,nt,i,i,i
CCC(=O)N1CCc2cc(S(=O)(=O)CCC(=O)Nc3ccc(F)c(F)c3)ccc21,i,i,i,56µM,i,nt
Cc1ccc(NC(=O)C2CCCN2S(=O)(=O)c2ccc3nc(-c4ccccc4)[nH]c3c2)cc1C (centres undefined),i,i,nt,79.4µM,i,nt
O=[N+]([O-])c1ccc(Cl)cc1NCc1cccnc1,nt,i,nt,nt,?,nt
O=C(O)CCc1ccc(-c2cccs2)n1NC(=O)c1ccc(Cl)cc1Cl,56µM,i,i,i,i,nt
COc1ccc(C2c3c(n(C)c4ccccc34)C(=O)N2CC(=O)Nc2ccc(C)cc2Cl)cc1 (centres undefined),?,i,nt,i,i,nt
C#CCOCCOCCOCCNc1nc(N2CCN(C(=O)Cn3cc(CCCCN)nn3)CC2)nc(N2CCN(C(=O)Cn3cc(CC(C)O)nn3)CC2)n1 (centres undefined),50.1µM,i,i,?,i,i
COc1ccc(-n2c(=O)c3c4c(sc3n(CC(=O)Nc3cc(C)[nH]n3)c2=O)CCC4)c(OC)c1,?,89.1µM,i,nt,i,nt
CCn1c(CNC(=O)Cc2ccc(OC)cc2)n[nH]c1=S,?,?,i,i,i,nt
